Test results published in PubChem BioAssay (NCATS).
Records with an inconclusive call do not appear. A number with no mark means an inactive call. The source made the active and inactive calls. Calls come from the whole dose curve; as a rule, active = well fitted cell-killing curve with a large enough effect; inconclusive = small, poorly fitted or top-dose-only effect; inactive = no such curve, though single readings can be large or run the other way.

Experiment: qHTS of pediatric cancer cell lines to identify multiple opportunities for drug repurposing: Primary screen for OHS-50 cells (AID 1347103); note: nearly all actives have a fitted effect of over 40% in size;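 for activity change, negative = cytotoxic: plate controls were DMSO neutral control for no effect and bortezomib positive control for full effect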
Conditions: OHS-50 osteosarcoma viability, CellTiter-Glo luminescence, 48 h; series mostly up to 57.3 µM; activity change, negative = cytotoxic: at the top concentration
In short: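 Cells (500-1,000/well) rested 5 h, then received compounds for 48 h; metabolically active cells were measured by CellTiter-Glo luminescence. Final concentrations spanned up to 46 µM (MIPE, 11-point) or 0.59 nM-46 µM (NPC, 8-point) in primary screens, 11-point in follow-ups.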
Potency is the fitted concentration of half-maximal effect.

SMILES | activity change, negative = cytotoxic | Potency
O=C1CC2(CCCC2)CC(=O)N1 | 12.5% | 
CCN1CCCC1CN (stereo not drawn) | -5.83% | 
CC(C)=CCC/C(C)=C/CC/C(C)=C/CCC(=O)OC/C=C(\C)CCC=C(C)C | 15.6% | 
CC(=O)OCC[N+](C)(C)C | 4.89% | 
O=C(CCCl)NCCc1ccccc1 | -3.92% | 
CO[C@@]1(NC(=O)CSC[C@@H](N)C(=O)O)C(=O)N2C(C(=O)O)=C(CSc3nnnn3C)CS[C@@H]21 | 3.06% | 
O=C(O)c1ccccc1Nc1cc(Cl)ccc1C(=O)O | 6.2% [at 19.7 µM] | 
CC(=O)O[C@@H]1CC2C3CCc4cc(OC(=O)c5ccccc5)ccc4C3CCC2(C)[C@H]1OC(C)=O (stereo partly drawn) | 17.4% | 
CC(NN)c1ccccc1 (stereo not drawn) | 7.32% [at 19.7 µM] | 
Oc1ccccc1 | 18% | 
O=C(Nc1ccc(Cl)cc1)Nc1ccc(Cl)c(C(F)(F)F)c1 |  | 5.5 µM (active)
O=C(O)Cc1ccc(OCCNC[C@H](O)c2ccccc2)cc1 | -11.6% | 
C[C@@H]1C[C@H]2[C@@H]3CCC4=CC(=O)C=C[C@]4(C)[C@@]3(F)[C@@H](O)C[C@]2(C)[C@@]1(O)C(=O)COC(=O)c1ccncc1 | 2.45% | 
Nc1ncnc2c1ncn2Cc1c(F)cccc1Cl | -9.42% | 
NC(=O)COCCN1CCN(C(c2ccccc2)c2ccc(Cl)cc2)CC1 (stereo not drawn) | -2.98% | 
CC(NCCC(c1ccccc1)c1ccccc1)c1ccccc1 (stereo not drawn) |  | 17.4 µM (active)
COc1ccccc1N1CCN(CC(O)COc2cc(OC)c(OC)c(OC)c2)CC1 (stereo not drawn) | 8.21% | 
O=C(Nc1ccc(S(=O)(=O)N2CCOCC2)cc1)c1cc(Cl)ccc1NS(=O)(=O)c1ccc(Cl)s1 | 84.7% | 
NC(=O)C1(N2CCCCC2)CCN(CCCN2c3ccccc3CCc3ccc(Cl)cc32)CC1 |  | 24.6 µM (active)

SMILES | activity change, negative = cytotoxic | Potency
COC(=O)[C@H]1[C@H]2C[C@@H]3c4[nH]c5cc(OC)ccc5c4CCN3C[C@H]2C[C@@H](OC(=O)/C=C/c2ccc(O)c(OC)c2)[C@@H]1OC |  | 34.7 µM (active)
C[C@@H]1CCC[C@H](C)N1CCCC(O)(c1ccccc1)c1ccccn1 (stereo partly drawn) | -13.3% | 
Cc1cc(O)c2c(O)c3c(O)cccc3cc2c1 | 27.8% | 
CCOC(=O)CN1CCCC1=O | 14.1% | 
Nc1nc2ccccc2n1Cc1ccc(F)cc1 |  | 17.4 µM (active)
NS(=O)(=O)c1cc(C(=O)NN2C[C@H]3[C@H]4CCC(C4)[C@H]3C2)ccc1Cl | 4.38% | 
CC(C)(C)c1ccc(C(=O)CCCCl)cc1 | 8.36% | 
OCc1cccnc1 | 17.4% | 
O=C(O)CCCC[P+](c1ccccc1)(c1ccccc1)c1ccccc1 | -3.76% | 
CN(C)CCN1CCN(c2cccc(Cl)c2)C1=O | -15.5% | 
CC(=O)O[C@H]1CC[C@@]2(C)C(=CC[C@@H]3[C@@H]2CC[C@]2(C)C(C(C)=O)=CC[C@@H]32)C1 | 15.4% | 
Cn1c(=O)c2c(ncn2CC(=O)O)n(C)c1=O | 5.05% | 
O=C1CC(c2ccc(Cl)cc2)CC(=O)N1 | 18.6% | 
COC(=O)c1cc(S(N)(=O)=O)ccc1OC | 5.54% | 
CCCCCC1Nc2cc(C(F)(F)F)c(S(N)(=O)=O)cc2S(=O)(=O)N1 (stereo not drawn) | 10.9% | 
CC1CN(c2cc3c(cc2F)c(=O)c(C(=O)O)cn3-c2ccc(F)cc2F)CCN1 (stereo not drawn) | 83% [at 6.18 µM] | 
CCOC(=O)C(=O)CCc1ccccc1 | 26.8% | 
COC(=O)c1cc(Cl)ccc1OC | 6.31% | 
CCCCCCCCCCCCCC[N+](C)(C)C |  | 3.09 µM (active)
